This is part of a sample that, as a whole, favours compounds with a hit. Of some 83,000 tested, about 20% had one in any assay.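 The endpoint reported here, percent growth, reads 100 for growth as untreated, 0 for no net growth and -100 for all cells dead.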 Unmarked numbers belong to inactive results. Active and inactive are the calls of the source. The calls were made as follows: active = growth percent below 10; inactive = the rest.
The compounds below were run on COLO 205 colon (assay: NCI-60 one-dose screen, 48 h (100 = growth as untreated, 0 = no growth, -100 = all killed)). Details: 10 µM unless noted.
For `CN(C)CCC(=O)C1CC1`, the growth was 112%.
Compound `COc1cc(/C=C2\C(=O)N(CCCOc3cc(O)c4c(=O)cc(-c5ccccc5)oc4c3)c3ccccc32)cc(OC)c1O` has a growth of 82.6%.
Compound `Cc1c2ccccc2nc2cc3c(cc12)[C@H]1CC[C@]2(C)C(=O)CC[C@H]2[C@@H]1CC3` has a growth of 109%.
`COc1ccc(C(=O)/C=C/c2ccccc2)cc1S(N)(=O)=O` gave a growth of 98.2%.
In the case of `Cc1ccc(OCCOCCOCCOc2ccc(C)n(O)c2=S)c(=S)n1O`, the growth is reported as 7.96% (active).
In the case of `S=c1ccnc[nH]1`, the growth is reported as 102%.
`O=C(Oc1ccc2c(c1)sc1nc(-c3ccccc3)[nH]c(=O)c12)C(F)(F)F` was tested, and the growth was 88.3%.
`Cc1cccc(-c2nc(C(C)C)sc2-c2ccnc(NCCCNS(=O)(=O)c3ccc(Cl)cc3)c2)c1` showed a growth of 60.8%.
In the case of `CN(C)CCC(CCN(C)C)(C(=O)O)c1ccccc1`, the growth is reported as 108%.
`CC1=C2[C@@H](CC1)[C@]1(C)O[C@@](C3CCNCC3)(C[C@H]1OC(=O)CO)[C@H]2OC(=O)/C=C/c1ccccc1` showed a growth of 87.2%.
In the case of `COc1ccc2c(O)c(/C=C3\N=Nc4ncccc43)oc2c1C[C@@H]1CCNC[C@H]1F`, the growth is reported as -71.9% (active).
With `CC1(C)CC[C@]2(CO)CC[C@]3(C)[C@](O)([C@H](O)C[C@@H]4[C@@]5(C)CCCNC(C)(C)[C@@H]5CC[C@]43C)[C@@H]2C1` the growth was 44.2%.
Work on `Cc1ccccc1N1CCN(C(=S)c2ccccc2)CC1` yielded a growth of 106%.
`C1CCC(N2CN3c4nonc4N4CN(C5CCCCC5)CN5c6nonc6N(C2)C3C45)CC1` (stereo unspecified) was tested, and the growth was 107%.
With `COc1ccc(/C=N/Nc2c3ccccc3nc3ccccc23)cc1` the growth was 103%.
For `Cc1nc2sc(C(=O)Nc3ccccn3)c(N)c2cc1C(C)O` (stereo unspecified), the growth was 75.1%.
With `COc1ccc(C/C(C)=C(\c2ccc(Cl)cc2)c2ccc(OCCCN(C)C)cc2)cc1` the growth was -66.7% (active).
With `CC1(C)CC[C@]23CC[C@]4(C)[C@H](CC[C@@H]5[C@@]6(C)C/C(=C/O)C(=O)C(C)(C)[C@@H]6CC[C@]54C)[C@H]2[C@H]1OC3` the growth was 111%.
Compound `Nc1ccc(Br)cc1C(F)(F)F` has a growth of 102%.
With `Cc1oc(-c2ccc(Cl)cc2)nc1C1=NN(C(=O)c2ccncc2)C(c2ccccc2)C1` (stereo unspecified) the growth was 108%.
For `CCN(CC)CCOc1ccc(Nc2ncc3cc(-c4c(Cl)cccc4Cl)c(=O)n(CCOC)c3n2)cc1`, the growth was -40% (active).
In the case of `COc1ccc(Oc2ccc(/C=C/C(=O)c3ccc(OC)c(OC)c3)cc2)cc1`, the growth is reported as 91.9%.
`C=CC(CC(c1ccccc1)(c1ccccc1)c1ccccc1)N(CC)CC` (stereo unspecified) was tested, and the growth was 64.5%.
For `CC[C@@H](C(=O)[C@@H](C)[C@@H](O)[C@H](C)[C@@H]1O[C@@H]([C@@H](CC)C(=O)ONC(=O)c2ccccc2O)CC[C@@H]1C)C1O[C@]2(C=CC(=O)[C@]3(CC[C@@](C)([C@H]4CC[C@](O)(CC)[C@H](C)O4)O3)O2)[C@H](C)C[C@@H]1C` (stereo partly specified), the growth was 11.6%.
In the case of `C[C@H](c1nc2ccc(C#N)cc2[nH]1)[C@H]1CC[C@H]2[C@@H]3CCC4=CC(=O)CC[C@]4(C)[C@H]3CC[C@]12C`, the growth is reported as 79.2%.
Compound `COc1ccc2[nH]cc(-c3nonc3-c3c[nH]c4ccc(Br)cc34)c2c1` has a growth of 32.1%.
In the case of `O=C(NCCN1CCOCC1)OCc1ccc2c(Cl)cc(Cl)c(O)c2n1`, the growth is reported as 109%.
`COc1cccc(-c2cn3nc(-c4cn(C)c5ccccc45)sc3n2)c1` gave a growth of 108%.
With `NS(=O)(=O)c1ccc(C(=O)NN2C(=O)c3ccccc3C2=O)cc1` the growth was 108%.
In the case of `CC(C)=CC(=O)N[C@H]1CC[C@]2(C)C3CC[C@]4(C)C(C(C)N(C)C)=CCC4C3CCC2[C@H]1O` (stereo partly specified), the growth is reported as -14.9% (active).
`CCCn1c(=S)sc2c(NNC(C)=O)nc(C)nc21` was tested, and the growth was 126%.
Compound `Cc1nc(N/N=C/c2cn(-c3ccccc3)nc2-c2cc3ccccc3oc2=O)sc1N=Nc1ccccc1` has a growth of 105%.
`O=C(Nc1ncc(Cc2ccccc2)s1)c1sc2ccccc2c1Cl` gave a growth of 16.8%.
`COc1cc(/C=C/C(=O)c2cc(OC)c(OC)c(OC)c2)ccc1Oc1nc2c(c(=O)n(C)c(=O)n2C)n1C` was tested, and the growth was -77% (active).
For `NC(=O)c1ccccc1OCC(=O)Nc1ccc(Cl)c(Cl)c1`, the growth was 105%.
For `CCOC(=O)c1c(C)nc2ccccc2c1/C=C/c1ccc(F)cc1`, the growth was 83.6%.

Source: PubChem BioAssay (NCI)
